# Assay results as given in PubChem BioAssay (EPA / NIEHS).
# Results filed as inconclusive are left out. The source made the active and inactive calls. Rule for the calls, unless noted: active = hit-call score of the fitted dose curve at least 0.9, where 1 is the maximum; inconclusive = response in the unintended direction; inactive = score below 0.9.
# Legend:
# [1] = molecular target: Estrogen receptor (Homo sapiens) (UniProt P03372); assay: CCTE_Deisenroth_AIME_384WELL_LUC_Active: CCTE's 384-well Estrogen Receptor Transactivation Assay with AIME metabolic competence (ERTA luciferase; metabolism positive), Deisenroth Lab (AID 2284030)
# Procedure, shortened: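 Estrogenic luciferase signal in VM7Luc4E2 cells is measured at 24 hour, after chemicals have been preconditioned 2 hours with PB/BNF-induced rat hepatic S9 in alginate. Gain of signal is fitted relative to 17beta-estradiol, across 0.002 - 200 uM.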
# [2] = molecular target: Estrogen receptor (Homo sapiens) (UniProt P03372); assay: CCTE_Deisenroth_AIME_384WELL_LUC_Inactive: CCTE's 384-well Estrogen Receptor Transactivation Assay without AIME metabolic competence (ERTA luciferase; metabolism negative), Deisenroth Lab (AID 2284038);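 note: VM7Luc4E2 breast cells given medium preincubated 2 h with S9-free microspheres; hits raise estrogen receptor luciferase signal so potencies reflect agonists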
# Procedure, shortened: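 Metabolism-negative mode: AIME lids stamped in alginate-water, no hepatic S9. 2 h chemical incubation → medium onto VM7Luc4E2 ERTA, 24 h. Readout luciferase luminescence; gain-of-signal fit vs 17beta-estradiol. Conc. 0.002 - 200 uM.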
# [3] = CCTE_Deisenroth_AIME_384WELL_CTox_Inactive: Cytotoxicity Assessment (CTOX) in CCTE's 384-well Estrogen Receptor Transactivation Assay without AIME metabolic competence (metabolism negative), Deisenroth Lab (AID 2284039);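 note: cell viability via live-cell protease substrate cleaved to fluorescent probe; cells exposed 24 h to medium preincubated 2 h with alginate-water beads without S9; loss of fluorescence signal means loss of viability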
# Procedure, shortened: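 Fluorescence from a live-cell protease substrate, read after 24 h in VM7Luc4E2 cells, indicated viability. Test medium came from a 2 h AIME step without hepatic S9 (alginate-water microspheres); concentrations spanned 0.002 - 200 uM, single technical replicate per run.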
# [4] = molecular target: Estrogen receptor (Homo sapiens) (UniProt P03372); assay: CCTE_Deisenroth_AIME_384WELL_LUC_Shift: CCTE's 384-well Estrogen Receptor Transactivation Assay with AIME metabolic competence data shift (ERTA luciferase; difference in metabolism positive and negative), Deisenroth Lab (AID 2284041; active = hit-call score of the fitted dose curve at least 0.9, where 1 is the maximum; inactive = score below 0.9;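 note: shift is response with S9 minus without S9 so positive means metabolism raised ER signal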)
# Procedure, shortened: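 Test chemicals (0.002–200 uM, 10-point) were pre-incubated 2 h with alginate microspheres containing phenobarbital/beta-naphthoflavone-induced male Sprague Dawley rat liver S9 or water, then medium was transferred to VM7Luc4E2 cells for 24 h luciferase readout; shift = S9-positive minus S9-negative normalized response.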
# [5] = CCTE_Deisenroth_AIME_384WELL_CTox_Active: Cytotoxicity Assessment (CTOX) in CCTE's 384-well Estrogen Receptor Transactivation Assay with AIME metabolic competence (metabolism positive), Deisenroth Lab (AID 2284037);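 note: chemicals first conditioned 2 h by alginate-bound induced rat liver S9 before cells; activity means signal loss indicating cell death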
# Procedure, shortened: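 Cytotoxicity in VM7Luc4E2 breast cells, 24 hour, measured as protease-substrate fluorescence loss, after 2-hour metabolic conditioning with induced rat hepatic S9 in alginate microspheres. Concentrations 0.002 - 200 uM, 10 points, bidirectional fitting.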
# [6] = CCTE_Shafer_MEA_dev_per_burst_spike_percent: CCTE's Neural Network Formation Assay for Percent of Spikes in a Burst, Shafer Lab (AID 2284032; active = hit-call score of the fitted dose curve at least 0.9, where 1 is the maximum; inactive = score below 0.9;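 note: fitted as a decrease in burst spike percentage below DMSO baseline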)
# Procedure, shortened: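 Value is trapezoidal AUC over recordings on days 5, 7, 9 and 12 of the well-mean fraction of spikes falling in single-electrode bursts; rat cortical cultures exposed continuously from plating, treatment renewed DIV 5 and 9, fitted downward against DMSO.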
# [7] = CCTE_Shafer_MEA_dev_active_electrodes_number: CCTE's Neural Network Formation Assay for Number of Active Electrodes, Shafer Lab (AID 2284040);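 note: potency for loss of active electrodes versus DMSO so lower counts are hits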
# Procedure, shortened: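 Developing rat cortical networks on MEAs, exposed DIV 0–12. Value is the AUC of active-electrode counts (≥5 spikes/min) from days 5, 7, 9, 12, relative to DMSO.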
# [8] = CCTE_Shafer_MEA_dev_burst_rate: CCTE's Neural Network Formation Assay for Burst Rate, Shafer Lab (AID 2284042; active = hit-call score of the fitted dose curve at least 0.9, where 1 is the maximum; inactive = score below 0.9;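 for AC50: potency for loss of burst rate below DMSO control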)
# Procedure, shortened: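 Developmental network assay measuring how 12-day exposure of rat cortical neuron cultures alters bursting on extracellular MEA recordings. Values are AUC of well-mean burst rate across four recording days, relative to DMSO vehicle.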
# [9] = CCTE_Shafer_MEA_dev_bursting_electrodes_number: CCTE's Neural Network Formation Assay for Number of Bursting Electrodes, Shafer Lab (AID 2284043);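 note: potency is for loss of bursting electrodes relative to DMSO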
# Procedure, shortened: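 Number of electrodes reaching ≥1 burst every 2 min was recorded at DIV 5, 7, 9 and 12 and collapsed as trapezoidal area under the curve. Cultures were rat cortical neurons on MEA plates, dosed continuously from plating with medium and treatment refreshed on DIV 5 and 9.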
# [10] = CCTE_Shafer_MEA_dev_per_burst_interspike_interval: CCTE's Neural Network Formation Assay for Burst Interspike Interval, Shafer Lab (AID 2284044; active = hit-call score of the fitted dose curve at least 0.9, where 1 is the maximum; inactive = score below 0.9;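 for AC50: potency for a decrease of within-burst interspike interval below DMSO level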)
# Procedure, shortened: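 Spontaneous activity of maturing rat cortical networks is recorded on DIV 5, 7, 9 and 12 under chronic compound exposure beginning at plating. Endpoint: burst interspike interval well-mean, collapsed into trapezoidal AUC and fitted in the negative direction relative to DMSO.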
# [11] = CCTE_Shafer_MEA_dev_burst_duration_mean: CCTE's Neural Network Formation Assay for Mean Burst Duration, Shafer Lab (AID 2284045; active = hit-call score of the fitted dose curve at least 0.9, where 1 is the maximum; inactive = score below 0.9)
# Procedure, shortened: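 Mean single-electrode burst duration (first to last spike), averaged over bursting electrodes per well, then integrated as area-under-curve across recordings at days 5, 7, 9 and 12. Rat cortical cultures on MEAs, compound present from plating, refreshed at feeds.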
# [12] = CCTE_Shafer_MEA_dev_interburst_interval_mean: CCTE's Neural Network Formation Assay for Mean Interburst Interval, Shafer Lab (AID 2284046; active = hit-call score of the fitted dose curve at least 0.9, where 1 is the maximum; inactive = score below 0.9;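 note: well-mean interburst interval of bursting electrodes as AUC over four recording days; curve fitted for decrease in interburst interval relative to DMSO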)
# Procedure, shortened: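 Network formation assay in primary rat cortical cultures, exposed from DIV 0 to 12. Mean interburst interval per well, integrated as AUC over four recordings.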
# [13] = CCTE_Shafer_MEA_dev_network_spike_number: CCTE's Neural Network Formation Assay for Number of Network Spikes, Shafer Lab (AID 2284048; active = hit-call score of the fitted dose curve at least 0.9, where 1 is the maximum; inactive = score below 0.9;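 note: synchronized bursts across electrodes counted on days 5 7 9 12 and integrated as AUC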;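 for AC50: fit as a loss of signal meaning fewer network spikes than DMSO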)
# Procedure, shortened: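 Number of network spikes (coordinated firing across electrodes) recorded on days 5, 7, 9 and 12 and summarised as area under the curve. Rat cortical cultures on MEA, continuous compound exposure with full medium/treatment exchange at DIV 5 and 9.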
# [14] = CCTE_Shafer_MEA_dev_network_spike_peak: CCTE's Neural Network Formation Assay for Mean Number of Electrodes in Network Spike, Shafer Lab (AID 2284049; active = hit-call score of the fitted dose curve at least 0.9, where 1 is the maximum; inactive = score below 0.9;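 note: fitted for loss of signal meaning fewer electrodes in network spikes than DMSO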)
# Procedure, shortened: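 Rat cortical primary culture, 1.5 x 10^5 cells/well, 48-well MEA (16 electrodes/well). Dosing day 0 through DIV 12, full media/compound exchange DIV 5, 9. AxIS adaptive spike detection; AUC over days 5/7/9/12; loss-of-signal vs DMSO.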
# [15] = CCTE_Shafer_MEA_dev_spike_duration_mean: CCTE's Neural Network Formation Assay for Mean Spike Duration, Shafer Lab (AID 2284051; active = hit-call score of the fitted dose curve at least 0.9, where 1 is the maximum; inactive = score below 0.9;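 note: mean network spike duration pooled as area under curve over DIV 5 to 12 recordings; potency for a decrease in mean network spike duration versus DMSO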)
# Procedure, shortened: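 With DMSO as baseline, loss of mean network spike duration was scored from extracellular recordings of rat cortical neurons on MEA plates. Exposure spanned plating to DIV 12; the four recording days were collapsed into one AUC value.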
# [16] = CCTE_Shafer_MEA_dev_network_spike_duration_std: CCTE's Neural Network Formation Assay for Standard Deviation of Network Spike Duration, Shafer Lab (AID 2284052; active = hit-call score of the fitted dose curve at least 0.9, where 1 is the maximum; inactive = score below 0.9;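 note: hits are decreases in network spike duration SD versus DMSO vehicle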)
# Procedure, shortened: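 Developing networks of rat cortical neurons were exposed over twelve days in vitro on 48-well MEA plates. Trapezoidal AUC of recordings (DIV 5–12) was analysed for signal loss relative to DMSO vehicle.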
# [17] = CCTE_Shafer_MEA_dev_LDH: CCTE's Lactate Dehydrogenase Assay for Cytotoxicity in the Neural Network Formation Assay, Shafer Lab (AID 2284068);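 note: exposure for twelve days from plating with re-dosing on DIV 5 and 9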
# Procedure, shortened: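 Developing rat cortical networks on MEA plates are exposed to compound for 12 days from plating. LDH activity is measured spectrophotometrically, with DMSO as baseline.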
# [18] = system: DIO2 (gene 1734); assay: CCTE_GLTED_hDIO2: CCTE's human Deiodinase 2 (DIO2) Inhibition Assay, Great Lakes Toxicology and Ecology Division (GLTED) Lab (AID 2284050)
# Procedure, shortened: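 Triplicate cell-free incubations (3 h) of human DIO2 with chemical preceded colorimetric Sandell-Kolthoff quantitation of liberated iodide; DMSO served as negative control for curve fitting.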
# [19] = system: DIO3 (gene 1735); assay: CCTE_GLTED_hDIO3: CCTE's human Deiodinase 3 (DIO3) Inhibition Assay, Great Lakes Toxicology and Ecology Division (GLTED) Lab (AID 2284055);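 note: potency is for inhibition seen as loss of released iodide signal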
# Procedure, shortened: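 Steps: incubate adenovirus-produced hDIO3 with chemical for 3 hours; detect freed iodide via cerium-arsenic Sandell-Kolthoff colorimetry; compare with DMSO baseline.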
# [20] = UKN5_HCS_SBAD2_cell_viability: Viability Assessment in the University of Konstanz (UKN) Leist Lab Neurite Outgrowth Assay in human iPSC-derived immature Dorsal Root Ganglia Neurons (UKN5) (AID 2284056; active = hit-call score of the fitted dose curve at least 0.9, where 1 is the maximum; inactive = score below 0.9)
# Procedure, shortened: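 iPSC-derived immature peripheral neurons (SBAD2) seeded on Matrigel with CHIR99021, SU5402 and DAPT, dosed 1 h later for 24 h. Viability from Hoechst H-33342 and calcein-AM live staining, high-content imaging; bidirectional fit versus DMSO.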
# Estrogen receptor (Homo sapiens), sequence (P03372 whole entry, looked up): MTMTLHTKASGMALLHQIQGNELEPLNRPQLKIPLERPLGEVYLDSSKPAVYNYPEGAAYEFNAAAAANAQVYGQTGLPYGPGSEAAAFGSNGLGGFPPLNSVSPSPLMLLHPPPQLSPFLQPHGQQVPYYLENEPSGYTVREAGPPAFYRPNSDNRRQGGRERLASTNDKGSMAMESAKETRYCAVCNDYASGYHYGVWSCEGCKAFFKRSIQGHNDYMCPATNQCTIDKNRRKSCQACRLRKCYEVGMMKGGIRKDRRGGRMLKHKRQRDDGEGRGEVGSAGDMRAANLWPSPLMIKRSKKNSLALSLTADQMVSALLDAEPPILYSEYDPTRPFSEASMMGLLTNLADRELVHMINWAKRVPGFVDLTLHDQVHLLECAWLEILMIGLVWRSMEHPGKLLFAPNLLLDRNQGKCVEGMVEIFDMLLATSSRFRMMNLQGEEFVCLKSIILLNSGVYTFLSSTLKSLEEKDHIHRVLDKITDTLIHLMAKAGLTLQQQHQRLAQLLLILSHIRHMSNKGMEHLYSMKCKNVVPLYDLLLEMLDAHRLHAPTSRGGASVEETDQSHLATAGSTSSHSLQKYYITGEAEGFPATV
structure (smiles),measurement,setting,value
[O-][Cl+2]([O-])O,outcome,[1],inactive
same,outcome,[2],inactive
same,outcome,[3],inactive
same,outcome,[4],inactive
CC(=O)C=C(C)C,outcome,[1],inactive
same,outcome,[5],inactive
same,outcome,[2],inactive
same,outcome,[3],inactive
same,outcome,[4],inactive
O=C1CCCN1,outcome,[1],inactive
same,outcome,[5],inactive
same,outcome,[2],inactive
same,outcome,[3],inactive
same,outcome,[4],inactive
CC(C)OC(=O)Nc1ccccc1,AC50,[1],17 µM (active)
same,AC50,[2],17.4 µM (active)
CC(=O)c1cc(C(C)(C)C)cc2c1CCC2(C)C,outcome,[1],inactive
same,outcome,[5],inactive
same,outcome,[2],inactive
same,outcome,[3],inactive
same,outcome,[4],inactive
O=C(Cc1ccccc1)c1ccccc1,AC50,[1],112 µM (active)
same,outcome,[5],inactive
same,AC50,[2],72 µM (active)
same,outcome,[3],inactive
same,outcome,[4],inactive
CNC(=O)O/N=C/C(C)(C)S(C)=O (configuration not stated),outcome,[1],inactive
same,outcome,[2],inactive
same,outcome,[4],inactive
CCOP(=S)(OCC)SCSP(=S)(OCC)OCC,AC50,[1],13.4 µM (active)
same,outcome,[5],inactive
same,AC50,[2],10.3 µM (active)
same,outcome,[3],inactive
same,outcome,[4],inactive
CC(C)(C)c1cc(O)ccc1O,AC50,[1],0.000221 µM (active)
same,AC50,[6],10 µM (active)
same,AC50,[5],137 µM (active)
same,AC50,[2],0.000233 µM (active)
same,AC50,[3],100 µM (active)
same,AC50,[7],6.05 µM (active)
same,AC50,[4],30.7 µM (active)
same,outcome,[8],inactive
same,AC50,[9],6.04 µM (active)
same,outcome,[10],inactive
same,outcome,[11],inactive
same,outcome,[12],inactive
same,outcome,[13],inactive
same,AC50,[14],10 µM (active)
same,AC50,[15],9.62 µM (active)
same,outcome,[16],inactive
same,AC50,[17],15 µM (active)
O=S(=O)(c1ccc(Cl)cc1)c1ccc(Cl)cc1,outcome,[1],inactive
same,outcome,[2],inactive
same,outcome,[3],inactive
same,outcome,[4],inactive
C[C@@H]1C[C@@H]([C@H](O)CC2CC(=O)NC(=O)C2)C(=O)[C@@H](C)C1,AC50,[5],28.5 µM (active)
same,outcome,[3],inactive
O=C1C2(Cl)C3(Cl)C4(Cl)C(Cl)(Cl)C5(Cl)C3(Cl)C1(Cl)C5(Cl)C24Cl (configuration not stated),AC50,[6],4.18 µM (active)
same,AC50,[7],4.58 µM (active)
same,AC50,[8],3.99 µM (active)
same,AC50,[9],3.55 µM (active)
same,AC50,[10],10 µM (active)
same,outcome,[11],inactive
same,AC50,[12],3.75 µM (active)
same,AC50,[13],3.18 µM (active)
same,AC50,[14],5.38 µM (active)
same,AC50,[18],28.3 µM (active)
same,AC50,[15],5.43 µM (active)
same,AC50,[16],0.028 µM (active)
same,AC50,[19],4.51 µM (active)
same,outcome,[20],inactive
same,AC50,[17],8.19 µM (active)
